Test [1] addresses Serine/threonine-protein kinase 26 (Homo sapiens) (UniProt Q9P289). The settings on record: at 1 µM.
For test [2], the target named is Serine/threonine-protein kinase PAK 1 (Homo sapiens) (UniProt Q13153). As to conditions: at 0.1 µM.
Test [3] has the same target. The settings on record: at 1 µM.
For test [4], the target named is Serine/threonine-protein kinase PAK 2 (Homo sapiens) (UniProt Q13177). The settings on record: at 0.1 µM.
The target is the same in test [5]. The settings on record: at 1 µM.
The target in test [6] is Serine/threonine-protein kinase PAK 3 (Homo sapiens) (UniProt O75914). As to conditions: at 0.1 µM.
Test [7] has the same target. The settings on record: at 1 µM.
The target of test [8] is Serine/threonine-protein kinase PAK 5 (Homo sapiens) (UniProt Q9P286). As to conditions: at 0.1 µM.
Test [9] has the same target. The settings on record: at 1 µM.
Test [10] has as its target Serine/threonine-protein kinase PAK 6 (Homo sapiens) (UniProt Q9NQU5). The settings on record: at 0.1 µM.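 Further: mean PAK6 inhibition reported from the GSK PKIS screen.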

Chain of Serine/threonine-protein kinase PAK 5 (Homo sapiens) (Q9P286 whole entry, looked up): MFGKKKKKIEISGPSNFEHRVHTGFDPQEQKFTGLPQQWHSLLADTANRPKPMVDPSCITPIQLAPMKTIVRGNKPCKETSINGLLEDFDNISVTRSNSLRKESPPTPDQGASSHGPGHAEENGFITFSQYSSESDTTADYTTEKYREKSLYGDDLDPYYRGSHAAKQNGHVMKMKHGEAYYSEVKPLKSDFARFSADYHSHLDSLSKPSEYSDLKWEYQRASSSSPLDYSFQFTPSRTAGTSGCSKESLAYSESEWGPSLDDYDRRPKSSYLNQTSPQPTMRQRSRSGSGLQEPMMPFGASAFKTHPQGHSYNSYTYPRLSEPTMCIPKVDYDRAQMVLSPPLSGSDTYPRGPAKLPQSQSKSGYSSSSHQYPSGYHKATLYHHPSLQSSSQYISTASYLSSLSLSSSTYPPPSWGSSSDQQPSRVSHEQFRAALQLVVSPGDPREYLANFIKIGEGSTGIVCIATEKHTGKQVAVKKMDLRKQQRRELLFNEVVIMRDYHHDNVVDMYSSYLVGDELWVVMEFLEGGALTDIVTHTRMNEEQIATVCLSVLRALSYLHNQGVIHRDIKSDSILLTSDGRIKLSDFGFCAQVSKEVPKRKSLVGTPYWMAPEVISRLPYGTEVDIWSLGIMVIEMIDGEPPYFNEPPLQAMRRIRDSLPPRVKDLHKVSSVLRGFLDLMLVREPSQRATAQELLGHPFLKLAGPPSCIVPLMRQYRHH
Chain of Serine/threonine-protein kinase 26 (Homo sapiens) (Q9P289 2-416 limits assumed): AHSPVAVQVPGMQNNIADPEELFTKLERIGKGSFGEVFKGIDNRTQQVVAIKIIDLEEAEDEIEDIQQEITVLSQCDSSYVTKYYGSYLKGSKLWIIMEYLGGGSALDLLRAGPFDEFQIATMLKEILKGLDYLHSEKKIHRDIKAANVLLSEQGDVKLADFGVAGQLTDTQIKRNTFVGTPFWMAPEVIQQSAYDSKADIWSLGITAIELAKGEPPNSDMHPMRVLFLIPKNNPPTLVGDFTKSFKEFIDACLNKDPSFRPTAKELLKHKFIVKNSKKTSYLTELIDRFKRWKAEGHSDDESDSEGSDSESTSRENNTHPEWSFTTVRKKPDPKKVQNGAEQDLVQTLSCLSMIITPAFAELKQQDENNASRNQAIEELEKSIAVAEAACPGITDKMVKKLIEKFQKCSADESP
Chain of Serine/threonine-protein kinase PAK 6 (Homo sapiens) (Q9NQU5 whole entry, looked up): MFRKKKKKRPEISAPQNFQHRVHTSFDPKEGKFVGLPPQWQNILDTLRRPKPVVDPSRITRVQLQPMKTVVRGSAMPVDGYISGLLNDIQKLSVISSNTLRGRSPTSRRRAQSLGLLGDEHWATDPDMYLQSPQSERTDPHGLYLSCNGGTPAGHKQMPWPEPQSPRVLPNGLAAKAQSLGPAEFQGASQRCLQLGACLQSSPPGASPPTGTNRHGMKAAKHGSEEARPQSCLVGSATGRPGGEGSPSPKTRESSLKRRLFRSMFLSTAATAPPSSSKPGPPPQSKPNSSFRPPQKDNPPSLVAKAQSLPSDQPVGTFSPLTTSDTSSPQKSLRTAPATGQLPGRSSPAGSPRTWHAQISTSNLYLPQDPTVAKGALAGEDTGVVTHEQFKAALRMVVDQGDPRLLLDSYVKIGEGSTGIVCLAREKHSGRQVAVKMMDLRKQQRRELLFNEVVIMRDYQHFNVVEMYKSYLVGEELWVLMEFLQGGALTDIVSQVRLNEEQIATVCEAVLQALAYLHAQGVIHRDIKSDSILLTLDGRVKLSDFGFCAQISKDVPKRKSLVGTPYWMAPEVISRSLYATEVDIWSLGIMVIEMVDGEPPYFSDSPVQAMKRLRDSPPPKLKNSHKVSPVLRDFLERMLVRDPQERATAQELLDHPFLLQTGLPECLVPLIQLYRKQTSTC
Chain of Serine/threonine-protein kinase PAK 3 (Homo sapiens) (O75914 whole entry, looked up): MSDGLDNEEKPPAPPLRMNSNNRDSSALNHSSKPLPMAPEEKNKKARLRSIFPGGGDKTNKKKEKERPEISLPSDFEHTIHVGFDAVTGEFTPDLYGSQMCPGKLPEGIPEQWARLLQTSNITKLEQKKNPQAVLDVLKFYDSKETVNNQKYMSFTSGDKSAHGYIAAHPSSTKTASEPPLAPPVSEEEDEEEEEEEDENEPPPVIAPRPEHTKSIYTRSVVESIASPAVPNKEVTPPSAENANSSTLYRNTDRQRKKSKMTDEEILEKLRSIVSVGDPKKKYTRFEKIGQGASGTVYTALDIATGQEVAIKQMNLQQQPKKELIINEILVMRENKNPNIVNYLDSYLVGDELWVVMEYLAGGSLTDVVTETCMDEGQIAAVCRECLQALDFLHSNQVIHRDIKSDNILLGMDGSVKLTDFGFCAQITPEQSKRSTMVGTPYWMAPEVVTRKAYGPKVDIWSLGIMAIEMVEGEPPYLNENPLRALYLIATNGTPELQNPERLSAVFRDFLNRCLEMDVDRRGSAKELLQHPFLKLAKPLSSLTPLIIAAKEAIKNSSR
Chain of Serine/threonine-protein kinase PAK 1 (Homo sapiens) (Q13153 whole entry): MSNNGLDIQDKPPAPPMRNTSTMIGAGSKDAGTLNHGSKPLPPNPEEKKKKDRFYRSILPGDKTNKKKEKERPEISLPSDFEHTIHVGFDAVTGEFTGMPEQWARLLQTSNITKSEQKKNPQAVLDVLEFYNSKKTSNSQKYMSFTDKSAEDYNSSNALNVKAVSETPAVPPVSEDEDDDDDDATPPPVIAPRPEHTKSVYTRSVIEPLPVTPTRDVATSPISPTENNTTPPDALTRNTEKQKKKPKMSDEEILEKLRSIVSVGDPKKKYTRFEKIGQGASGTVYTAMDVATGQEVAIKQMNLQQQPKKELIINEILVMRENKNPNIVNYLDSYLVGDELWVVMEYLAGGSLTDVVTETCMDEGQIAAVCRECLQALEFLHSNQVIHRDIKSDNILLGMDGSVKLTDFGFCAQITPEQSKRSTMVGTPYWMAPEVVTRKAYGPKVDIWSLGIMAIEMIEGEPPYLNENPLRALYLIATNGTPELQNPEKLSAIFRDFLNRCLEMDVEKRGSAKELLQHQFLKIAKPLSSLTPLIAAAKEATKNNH
Chain of Serine/threonine-protein kinase PAK 2 (Homo sapiens) (Q13177 whole entry): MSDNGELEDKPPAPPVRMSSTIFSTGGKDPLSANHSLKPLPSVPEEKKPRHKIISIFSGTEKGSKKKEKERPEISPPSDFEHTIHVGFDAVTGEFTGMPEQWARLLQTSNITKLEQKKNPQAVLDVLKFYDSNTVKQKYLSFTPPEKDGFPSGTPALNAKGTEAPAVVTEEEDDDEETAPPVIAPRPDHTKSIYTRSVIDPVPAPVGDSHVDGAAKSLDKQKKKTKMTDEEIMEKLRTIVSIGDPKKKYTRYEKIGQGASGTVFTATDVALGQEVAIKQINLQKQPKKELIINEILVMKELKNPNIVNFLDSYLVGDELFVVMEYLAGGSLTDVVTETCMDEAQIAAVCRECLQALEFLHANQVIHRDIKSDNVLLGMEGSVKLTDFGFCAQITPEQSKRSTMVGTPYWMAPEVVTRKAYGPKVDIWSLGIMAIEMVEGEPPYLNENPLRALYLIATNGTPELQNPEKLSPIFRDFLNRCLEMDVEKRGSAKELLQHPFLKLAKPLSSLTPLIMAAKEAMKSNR

Consider `Cc1ccc2c(-c3ccnc(Nc4cccc(C(F)(F)F)c4)n3)c(-c3ccccc3)nn2n1`, for which the inhibition was determined as 13.3% in [1]; 9.96% in [2]; 8.06% in test [3]; 1.38% in [4]; 1.7% in [5]; 5.11% in [6]. In addition, the inhibition was 5.68% in [7], -4.38% in [8] and -7% in test [9].

For `CCCN1CCCC(c2ccc(Nc3nc(Nc4cc(F)ccc4C(N)=O)c4cc[nH]c4n3)c(OC)c2)C1` (centres undefined), the inhibition in [1] was -1.5%; in test [2], 7.38%; in test [3], 9.12%; in test [4] it was 2.49%; in test [5], 3.33%; in test [6], 4.64%. For the same compound, the inhibition in test [7] turned out to be 5.56%; in test [8], 1.21%; in [9], 6.67%; in [10], 2%.

Turning to `Cc1cc(-c2ccccn2)cc(C)c1/C=C/c1cncc(-c2nn[nH]n2)c1`, the inhibition in test [1] was determined as 5.19%; in [2], 6.38%; in test [3] it was 6.81%; in [4], 1.95%; in test [5] it was 2.95%; in test [6] it was 4.9%. For the same compound, the inhibition in test [7] stood at 5.22%; in [8], 1.64%; in test [9] it was 0.08%.

Consider `NC(=O)c1sc(-n2cnc3ccccc32)cc1OCc1ccccc1Br`, for which the inhibition is -2.12% in [1]; 6.29% in test [2]; 10% in test [3]; 1.42% in [4]; 2.45% in test [5]; 4.83% in [6]. In addition, the inhibition was found to be 5.89% in [7], 2.59% in [8] and 5.06% in [9].

In the case of `COC(=O)c1cncc(/C=C/c2c(C)cc(O)cc2C)c1`, the inhibition is -1.43% in test [1]; 4.61% in test [2]; 0.91% in test [3]; 2.48% in test [4]; 0.99% in test [5]; 4.48% in test [6]. Moreover, the inhibition in test [7] stood at 4.33%; in test [8], 9.23%; in test [9], 2.77%; in test [10] it was 1.5%.

`COc1cccc(-n2ncc3c(N/N=C/c4ccc(S(C)(=O)=O)cc4)ncnc32)c1`: the inhibition in test [1] is 2.58%; in test [2], 2.37%; in test [3] it was 3.02%; in test [4], -0.07%; in test [5], -0.47%; in test [6], 0.46%. Further, the inhibition in test [7] was 1.53%; in [8], 2.27%; in [9], 10.1%; in test [10], -8.81%.

In the case of `CCn1c(-c2nonc2N)nc2c(C#CC(C)(C)O)nc(OCCNC)cc21`, the inhibition in test [1] is -1.03%; in test [2] it was 8.56%; in [3], 5.49%; in test [4], 1.23%; in test [5] it was 2.27%; in test [6], 3.16%. Further, the inhibition was 5.05% in test [7], 3.8% in [8] and 12.5% in [9].

Regarding `c1ccc(Nc2ncc(-c3ccccc3)o2)cc1`, the inhibition in [1] came out at 0.04%; in [2] it was 6.49%; in [3] it was 10.6%; in test [4], 0.76%; in test [5], 2.87%; in [6], 5.16%. Moreover, the figures for the inhibition in test [7], in test [8] and in test [9] were 4.34%, 2.74% and 2.9%, respectively.

Turning to `CS(=O)(=O)CCNCc1nc(-c2ccc3ncnc(Nc4ccc(OCc5cccc(C(F)(F)F)c5)cc4)c3c2)cs1`, the inhibition in test [1] is 1.5%; in test [2] it was 1.25%; in test [3], 3.12%; in [4], -0.05%; in test [5] it was -0.1%; in test [6], 2.76%. The inhibition is 5.04% in [7], 2.81% in test [8] and 1.26% in test [9].

In the case of `CN1CCN(C(=O)c2ccc(NC(=O)Nc3ccc(N(C)c4ccnc(Nc5ccc(CS(C)(=O)=O)cc5)n4)cc3)cc2)CC1`, the inhibition in [1] was 12.8%; in [2] it was -0.46%; in [3] it was 6.1%; in [4] it was 0.16%; in [5], 1.51%; in test [6] it was 1.85%. Besides, the values for the inhibition in [7], in [8] and in test [9] were 5.09%, 3.35% and 17.6%, respectively.

For `COc1cc2ncnc(Nc3ccc4c(cnn4Cc4ccccc4)c3)c2cc1OC`, the inhibition in test [1] is -2.02%; in test [2] it was 4.26%; in test [3] it was 6.92%; in test [4], 1.54%; in test [5], 2.6%; in test [6] it was 2.02%. The inhibition in [7] came to 3.19%; in [8], 1.77%; in test [9], 2.16%.

`O=C1Nc2ccccc2/C1=C/Nc1ccc2[nH]c(=O)[nH]c2c1`: the inhibition in test [1] is 2.72%; in test [2], 10.5%; in [3] it was 7.51%; in test [4], 0.87%; in test [5], 1.53%; in test [6], 7.05%. Besides, the inhibition in test [7] was 5.03%; in test [8], 5.25%; in [9] it was 3.2%; in [10], -6.58%.

As for `CCOc1nccc2c1nc(-c1nonc1N)n2CC`, the inhibition in [1] is -0.82%; in test [2], 5.11%; in test [3], 2.07%; in test [4], 0.86%; in test [5], 1.74%; in [6] it was 3.24%. Further, the inhibition in test [7] was determined as 4.4%; in [8] it was 7.54%; in [9], 6.11%; in test [10] it was 5.85%.

In the case of `O=C1Nc2ccc(-c3cccnc3)cc2C1=Cc1cc(Br)c(O)c(Br)c1`, the inhibition was found to be 36% in [1]; 6.15% in [2]; 6.31% in test [3]; 2.5% in test [4]; 2.17% in test [5]; 4.09% in [6]. The inhibition in test [7] is 4.77%; in [8], 0.53%; in test [9], -0.35%; in test [10], -0.06%.

Regarding `OCc1ccc(-c2nc(-c3ccccn3)c(-c3ccc4c(c3)OCO4)[nH]2)cc1`, the inhibition in test [1] is -2.75%; in [2], 3.25%; in test [3], 7.25%; in test [4] it was 2.61%; in test [5], 2.79%; in test [6], 4.79%. For the same compound, the inhibition in [7] was 5.17%; in test [8], 1.77%; in test [9], 0.71%; in test [10], 3.79%.

With `NC(=O)c1cccc(Nc2nccc(Nc3cccc(F)c3)n2)c1`, the inhibition amounted to 2.97% in test [1]; 0.29% in [2]; 2.79% in test [3]; 0.32% in [4]; 0.69% in [5]; 0.23% in [6]. The inhibition in [7] was 2.37%; in test [8] it was -1.35%; in test [9], 1.21%.

As for `COc1cccc(-n2ncc3c(N/N=C/c4ccc(C)cc4)ncnc32)c1`, the inhibition in [1] is -3.2%; in test [2], 10%; in test [3], 9.32%; in test [4] it was 1.75%; in [5], 1.47%; in test [6], 6.06%. The inhibition amounted to 6.42% in test [7], 6.1% in test [8] and 10.7% in test [9].

With `Oc1cccc(-c2nc(-c3ccccc3)[nH]c2-c2ccncc2)c1`, the inhibition in [1] was 4.67%; in [2], 6.65%; in test [3], 6.51%; in [4], 2.18%; in test [5], 1.52%; in [6], 3.47%. For the same compound, the inhibition was found to be 3.48% in [7], 11.4% in [8] and 15.7% in test [9].

Regarding `COc1cc(Nc2nccc(-c3cnn4ncccc34)n2)cc(OC)c1`, the inhibition in [1] is 4.52%; in [2], -0.14%; in [3], 2.57%; in test [4] it was -0.1%; in test [5], 2.59%; in test [6] it was 0.77%. The inhibition is 3.43% in [7], -6.63% in test [8], 9.42% in test [9] and -2.46% in test [10].

For the compound `CCS(=O)(=O)c1ccc(OC)c(Nc2ncc(-c3cccc(OC)c3)o2)c1`, the inhibition in [1] was -4.12%; in [2] it was 2.01%; in test [3] it was 5.71%; in test [4], 2.79%; in test [5] it was 1.98%; in test [6], 3.24%. The inhibition in test [7] is 2.36%; in test [8], 6.72%; in test [9] it was -1.57%; in test [10] it was -4.37%.

These data come from ChEMBL document CHEMBL1961873, “Compounds: GSK PKIS; Assays: Nanosyn kinase panel” (2012).
